# Test system: PPARg:RXRa 30nM:10nM, anti-RXR (NR concentration 30 nM, RXRa partner concentration 10 nM)
# Experiment: PBM binding z-score (relative to random genomic background probes); higher = stronger binding; sequences stand for … in GC…GCGATTGACAGCGTAGAATGAAGG
# How it was run: (§1)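 Probes were double-stranded and carried 34-nt variable regions with direct-repeat seeds, single-nucleotide variants, half-site ablations and random human genomic background sequences, printed on custom Agilent 4×180K protein-binding microarrays. Arrays were incubated 1 h with ligand-free nuclear receptor dimers in PBS pH 7.4, 2% milk, 0.02% Triton X-100, 1 mM DTT, 0.2 mg/mL BSA and 0.4 mg/ml salmon testes DNA. Antibodies against each partner (one per run) detected binding, and scanned fluorescence was regression-normalized. Binding z-scores use the random background probes as reference.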
row,Sequence,PBM binding z-score
1,TCGAGTAGGTTACCAATGAGGCATTCAGCTTTCT,1.28
2,CCTAGTTGGTGAAGGTCACACACGCTATAGGTAC,1.1
3,CCTCGGAGGCCAACAGGAGGTCAGAGCTGCCAGA,-0.921
4,CCTACTGGGCCAAAGGTCATTGAATCCAATGCTC,10.1
5,AGTCAACGTTCACTAGGTAACGTAAGATTCAGCT,0.121
6,ACTATTAGTTGAGACGAGGGCAACCGATAGGTTG,0.376
7,GCATATAGTTAATACAAGGTGAAAGTCCGATTGT,0.496
8,TCTAGTTGGTCATAGGTCACACACTCGAAATGCG,8.3
9,TGTCAAAGTTCAAAGGTAACGTAAGTATCCACAC,5.11
10,CCTTACGGGTCACTAACAGGTTATAGCATTTGGA,1.37
11,CGAACTAGGTCAAGGACAGAGAATCTCCGCACGC,3.62
12,GGAACGAGGGCAAAGTTGATACCATCTGTCGACG,6.52
13,ATCGAAAGGTCGAAGGTGGGTATACCCACCCGAA,1.28
14,TAGCCTAGGTCATTCACGGGCCAGTATAGAAAGC,0.448
15,AATACAGGGTCATCGTAGGACAGAGTACGCACAG,3.07
16,TCATATAGTTAAACAGGTGAAAGTCCGTAAGTTA,4.38
17,CCAGACACGTGAGAAGGTAACTCAGCCTCGATTA,-0.82
18,CATCCAAGGTCAATGCTAGGTCAGTGAAAGCATT,1.44
19,CCTACGGGGCCATCAGGTCATTGATATCAACGTT,0.224
20,CCTACTGGGCCAATGGTCATTGATTCCAATGCTC,3.81

row,Sequence,PBM binding z-score
1,AATACAGGGTCATCGTAGGCCAGAGTGCGCACAG,2.72
2,ATCTCTACGTAACCAAGTTCAGTGAATGCCGAAC,0.163
3,TATACAGGGTCAAAGGCCAGAGGACGAATGTCGA,5.3
4,TGAATGAGATTAAAGATCAGGGAACGTGGCGTCG,1.3
5,GATACAGGGTCAGCTAGAGGCCAGAGAATGGAAA,1.08
6,ATACCAAGGTGATCGTGAGCTCGTTGATACTAAC,-0.316
7,CAAACTAGGTCAACGGAAGGTCAAAGTCCGCATG,5.66
8,CAGCCTAGGTCAGGGCCAGTATGGGAGGAACGTT,-0.673
9,ACAGACCGGTGAGTGAAGGTAACTCAGCTGGACG,-0.631
10,TCTTGTAGATCAACATGAGGTTAAGAAAGATCGA,2.62
11,TAGCCTCGGTCATGGGCCAGTATACCACGCGAAC,-0.674
12,CCTACTGGGCGATCAGGTCATTGATATCAACGTT,0.0672
13,CCATACAGGTGAGAAGGTAACTCAGCCTCGATTA,0.288
14,TTACCAAGGTGAAAGGTCGCTGATGCACGCCTTG,7.04
15,GCGACTGTGGCAAAGCAGGTTACCATAAGGTTGG,-0.529
16,TGAATGAGGTTATACGATCAGGGAACGTTGCAAA,0.555
17,CCTAGCAGGCCAATCTGGGTCAATCAAGGCTTGA,-0.105
18,GCTTACGGGGCAAAGGTTATAGCATGAATAGAAT,7.37
19,TCTTGTAGATCAACAGGAGGTTAAGGAAGATCGA,2.48
20,TCAGACAGGTGAAGGTAACTAAGGTACGCAGTCG,3.8

# Test system: PPARg:RXRa 90nM:30nM, anti-RXR (NR concentration 90 nM, RXRa partner concentration 30 nM)
# Experiment: as above
# How it was run: as §1
row,Sequence,PBM binding z-score
1,TCGAGTAGGTTACCAATGAGGCATTCAGCTTTCT,1.22
2,CCTAGTTGGTGAAGGTCACACACGCTATAGGTAC,1.97
3,CCTCGGAGGCCAACAGGAGGTCAGAGCTGCCAGA,-0.26
4,CCTACTGGGCCAAAGGTCATTGAATCCAATGCTC,10.8
5,AGTCAACGTTCACTAGGTAACGTAAGATTCAGCT,0.475
6,ACTATTAGTTGAGACGAGGGCAACCGATAGGTTG,0.316
7,GCATATAGTTAATACAAGGTGAAAGTCCGATTGT,0.653
8,TCTAGTTGGTCATAGGTCACACACTCGAAATGCG,8.57
9,TGTCAAAGTTCAAAGGTAACGTAAGTATCCACAC,7.32
10,CCTTACGGGTCACTAACAGGTTATAGCATTTGGA,2.83
11,CGAACTAGGTCAAGGACAGAGAATCTCCGCACGC,5.63
12,GGAACGAGGGCAAAGTTGATACCATCTGTCGACG,7.6
13,ATCGAAAGGTCGAAGGTGGGTATACCCACCCGAA,2.77
14,TAGCCTAGGTCATTCACGGGCCAGTATAGAAAGC,1.74
15,AATACAGGGTCATCGTAGGACAGAGTACGCACAG,4.95
16,TCATATAGTTAAACAGGTGAAAGTCCGTAAGTTA,3.42
17,CCAGACACGTGAGAAGGTAACTCAGCCTCGATTA,-0.704
18,CATCCAAGGTCAATGCTAGGTCAGTGAAAGCATT,3.53
19,CCTACGGGGCCATCAGGTCATTGATATCAACGTT,0.958
20,CCTACTGGGCCAATGGTCATTGATTCCAATGCTC,6.38

row,Sequence,PBM binding z-score
1,AATACAGGGTCATCGTAGGCCAGAGTGCGCACAG,4.73
2,ATCTCTACGTAACCAAGTTCAGTGAATGCCGAAC,0.36
3,TATACAGGGTCAAAGGCCAGAGGACGAATGTCGA,7.21
4,TGAATGAGATTAAAGATCAGGGAACGTGGCGTCG,1.91
5,GATACAGGGTCAGCTAGAGGCCAGAGAATGGAAA,2.59
6,ATACCAAGGTGATCGTGAGCTCGTTGATACTAAC,-0.0822
7,CAAACTAGGTCAACGGAAGGTCAAAGTCCGCATG,7.49
8,CAGCCTAGGTCAGGGCCAGTATGGGAGGAACGTT,0.0186
9,ACAGACCGGTGAGTGAAGGTAACTCAGCTGGACG,-1.01
10,TCTTGTAGATCAACATGAGGTTAAGAAAGATCGA,2.31
11,TAGCCTCGGTCATGGGCCAGTATACCACGCGAAC,-0.0831
12,CCTACTGGGCGATCAGGTCATTGATATCAACGTT,0.741
13,CCATACAGGTGAGAAGGTAACTCAGCCTCGATTA,1.26
14,TTACCAAGGTGAAAGGTCGCTGATGCACGCCTTG,9.59
15,GCGACTGTGGCAAAGCAGGTTACCATAAGGTTGG,-0.508
16,TGAATGAGGTTATACGATCAGGGAACGTTGCAAA,1.1
17,CCTAGCAGGCCAATCTGGGTCAATCAAGGCTTGA,1
18,GCTTACGGGGCAAAGGTTATAGCATGAATAGAAT,9.06
19,TCTTGTAGATCAACAGGAGGTTAAGGAAGATCGA,1.68
20,TCAGACAGGTGAAGGTAACTAAGGTACGCAGTCG,3.21

# — the supplement of paper PMC6555819
